# Test results published in article PMC7862700, “An all-to-all approach to the identification of sequence-specific readers for epigenetic DNA modifications on cytosine”.
# Tests used:
# Assay in all cases: DAPPL (digital affinity profiling via proximity ligation, sequencing); 10 mM Tris-HCl pH 7.5, 50 mM NaCl, 1 mM DTT, 4% glycerol, room temperature, 30 min; GST-TFs on glutathione beads, 16-mer random dsDNA library, 0.1% formaldehyde crosslink after washing; high values mean tight binding
# Settings in all cases: protein: recombinant; tags: N-terminal GST; dsDNA, one strand shown
# FLI1 = molecular target: T1, FLI1 (Homo sapiens, UniProt Q01543 1-452)
# T1 sequence: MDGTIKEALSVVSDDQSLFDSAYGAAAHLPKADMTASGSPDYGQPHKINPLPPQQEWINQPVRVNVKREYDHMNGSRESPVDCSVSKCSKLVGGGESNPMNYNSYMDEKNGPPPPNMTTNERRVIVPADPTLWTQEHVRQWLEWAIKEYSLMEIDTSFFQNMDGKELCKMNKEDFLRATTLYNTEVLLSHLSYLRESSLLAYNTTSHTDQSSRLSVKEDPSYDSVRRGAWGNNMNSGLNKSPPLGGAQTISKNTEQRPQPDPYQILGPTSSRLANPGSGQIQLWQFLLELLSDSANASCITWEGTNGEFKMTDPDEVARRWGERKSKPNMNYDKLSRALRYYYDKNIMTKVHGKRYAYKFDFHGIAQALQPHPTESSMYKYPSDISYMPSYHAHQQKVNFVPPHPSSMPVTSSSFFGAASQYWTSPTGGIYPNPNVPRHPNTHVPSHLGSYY
# Summary of the method: (§1)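 Human transcription factors were made in yeast as GST fusions, captured on glutathione beads and barcoded with DNA. With a tag-only sample included, the pool was incubated with 200 nmole of a random double-stranded 16-mer DNA library in Tris/NaCl/DTT/glycerol buffer at room temperature for 30 min, then crosslinked with 0.1% formaldehyde after washing, ligated by proximity, amplified and sequenced. For binding signal, each hexamer's read frequency for a factor is divided by its frequency for the tag-only sample.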
# ELK1 = molecular target: T2, ELK1 (Homo sapiens, UniProt P19419 1-428)
# T2 sequence: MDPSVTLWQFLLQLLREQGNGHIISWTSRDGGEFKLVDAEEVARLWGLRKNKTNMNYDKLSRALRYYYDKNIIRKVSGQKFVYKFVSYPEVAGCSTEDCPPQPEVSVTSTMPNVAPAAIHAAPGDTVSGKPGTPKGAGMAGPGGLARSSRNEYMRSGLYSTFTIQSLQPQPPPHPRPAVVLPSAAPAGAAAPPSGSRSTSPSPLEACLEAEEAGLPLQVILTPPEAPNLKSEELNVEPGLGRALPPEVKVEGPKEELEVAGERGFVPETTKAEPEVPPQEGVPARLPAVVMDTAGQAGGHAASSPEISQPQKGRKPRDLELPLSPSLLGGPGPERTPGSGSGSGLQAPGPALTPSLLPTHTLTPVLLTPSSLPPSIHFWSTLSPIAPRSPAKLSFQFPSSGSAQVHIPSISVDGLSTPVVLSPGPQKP
# Summary of the method: as §1
# GABPA = molecular target: T3, GABPA (Homo sapiens, UniProt Q06546 1-454)
# T3 sequence: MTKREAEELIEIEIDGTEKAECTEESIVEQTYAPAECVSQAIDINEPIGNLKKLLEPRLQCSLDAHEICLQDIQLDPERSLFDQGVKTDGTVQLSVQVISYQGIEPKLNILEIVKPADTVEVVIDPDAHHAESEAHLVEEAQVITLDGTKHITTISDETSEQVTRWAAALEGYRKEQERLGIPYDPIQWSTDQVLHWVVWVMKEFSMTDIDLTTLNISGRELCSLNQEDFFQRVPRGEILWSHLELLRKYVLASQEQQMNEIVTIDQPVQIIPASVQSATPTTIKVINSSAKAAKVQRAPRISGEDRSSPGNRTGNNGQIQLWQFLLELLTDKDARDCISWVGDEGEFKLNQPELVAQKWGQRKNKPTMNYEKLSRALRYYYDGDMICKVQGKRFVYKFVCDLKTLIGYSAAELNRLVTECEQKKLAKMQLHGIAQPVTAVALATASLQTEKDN
# Summary of the method: as §1
# ERG = molecular target: T4, ERG (Homo sapiens, UniProt P11308 1-479)
# T4 sequence: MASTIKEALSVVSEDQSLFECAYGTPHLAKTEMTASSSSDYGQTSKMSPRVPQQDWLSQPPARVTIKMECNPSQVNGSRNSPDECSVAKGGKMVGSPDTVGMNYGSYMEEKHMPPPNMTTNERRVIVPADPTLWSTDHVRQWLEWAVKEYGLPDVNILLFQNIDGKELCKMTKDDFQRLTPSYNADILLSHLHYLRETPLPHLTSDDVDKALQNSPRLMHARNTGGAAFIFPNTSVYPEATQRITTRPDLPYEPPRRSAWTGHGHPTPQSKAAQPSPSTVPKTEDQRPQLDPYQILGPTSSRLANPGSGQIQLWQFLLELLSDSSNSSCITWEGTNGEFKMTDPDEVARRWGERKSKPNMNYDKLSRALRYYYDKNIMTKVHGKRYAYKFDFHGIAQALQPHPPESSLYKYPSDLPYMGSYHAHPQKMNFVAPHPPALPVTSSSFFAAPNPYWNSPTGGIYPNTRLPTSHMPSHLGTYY
# Summary of the method: as §1
# ELF1 = ELF1 (Homo sapiens, UniProt P32519 1-619)
# Summary of the method: as §1
# EHF = molecular target: T5, EHF (Homo sapiens, UniProt Q9NZC4 1-300)
# T5 sequence: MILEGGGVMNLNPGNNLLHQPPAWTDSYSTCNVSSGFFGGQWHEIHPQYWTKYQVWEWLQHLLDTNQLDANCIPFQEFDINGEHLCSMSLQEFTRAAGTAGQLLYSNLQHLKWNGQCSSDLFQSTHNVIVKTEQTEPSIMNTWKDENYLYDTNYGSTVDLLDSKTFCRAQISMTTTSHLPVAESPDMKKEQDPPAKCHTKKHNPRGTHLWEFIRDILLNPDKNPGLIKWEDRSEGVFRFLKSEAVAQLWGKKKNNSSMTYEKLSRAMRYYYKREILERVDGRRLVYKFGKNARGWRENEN
# Summary of the method: as §1
# SPI1 = SPI1 (Homo sapiens, UniProt P17947 1-270)
# Summary of the method: as §1
# SPIB = SPIB (Homo sapiens, UniProt Q01892 1-262)
# Summary of the method: as §1
# ELK3 = molecular target: T6, ELK3 (Homo sapiens, UniProt P41970 1-407)
# T6 sequence: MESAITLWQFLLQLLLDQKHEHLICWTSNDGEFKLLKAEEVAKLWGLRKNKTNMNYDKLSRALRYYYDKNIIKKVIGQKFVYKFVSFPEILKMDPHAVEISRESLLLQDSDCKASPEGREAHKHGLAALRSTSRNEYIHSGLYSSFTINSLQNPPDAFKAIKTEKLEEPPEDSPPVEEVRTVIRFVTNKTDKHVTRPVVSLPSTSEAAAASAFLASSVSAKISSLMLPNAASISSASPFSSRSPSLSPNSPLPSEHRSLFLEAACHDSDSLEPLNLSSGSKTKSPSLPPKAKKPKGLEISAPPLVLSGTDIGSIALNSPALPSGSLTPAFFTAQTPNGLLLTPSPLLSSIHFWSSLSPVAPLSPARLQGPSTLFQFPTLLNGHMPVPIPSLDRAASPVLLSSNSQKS
# Summary of the method: as §1
# Sequence of ELF1 (P32519 whole entry): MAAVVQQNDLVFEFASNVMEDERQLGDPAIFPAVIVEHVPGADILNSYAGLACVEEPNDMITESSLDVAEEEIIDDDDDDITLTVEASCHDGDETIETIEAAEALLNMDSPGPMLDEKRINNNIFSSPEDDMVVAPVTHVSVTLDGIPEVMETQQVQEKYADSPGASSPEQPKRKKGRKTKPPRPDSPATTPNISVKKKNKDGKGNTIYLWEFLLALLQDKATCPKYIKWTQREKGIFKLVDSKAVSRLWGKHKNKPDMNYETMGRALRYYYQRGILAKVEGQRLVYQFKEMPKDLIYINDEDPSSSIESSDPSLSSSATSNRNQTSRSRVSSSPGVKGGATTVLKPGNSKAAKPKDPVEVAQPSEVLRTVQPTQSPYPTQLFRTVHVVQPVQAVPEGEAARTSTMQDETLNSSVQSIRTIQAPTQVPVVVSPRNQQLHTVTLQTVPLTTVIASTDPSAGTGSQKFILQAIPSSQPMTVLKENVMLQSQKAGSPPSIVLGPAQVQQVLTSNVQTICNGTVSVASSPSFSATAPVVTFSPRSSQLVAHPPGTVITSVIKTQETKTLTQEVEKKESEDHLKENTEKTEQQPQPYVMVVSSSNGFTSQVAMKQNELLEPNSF
# Sequence of SPIB (Q01892 whole entry): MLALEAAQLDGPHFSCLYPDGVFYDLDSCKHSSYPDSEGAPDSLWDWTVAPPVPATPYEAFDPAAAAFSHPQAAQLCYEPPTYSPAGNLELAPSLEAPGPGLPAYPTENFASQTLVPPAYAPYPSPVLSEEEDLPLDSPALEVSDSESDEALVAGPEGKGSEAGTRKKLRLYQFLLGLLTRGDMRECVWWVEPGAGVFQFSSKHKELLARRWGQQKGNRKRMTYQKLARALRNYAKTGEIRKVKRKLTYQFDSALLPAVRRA
sequence,measurement,setting,value
TTTCTT,binding signal,FLI1,"1.42 fold enrichment (6-mer frequency, TF over GST control)"
same,binding signal,ELK1,"1.3 fold enrichment (6-mer frequency, TF over GST control)"
same,binding signal,GABPA,"1.42 fold enrichment (6-mer frequency, TF over GST control)"
same,binding signal,ERG,"1.37 fold enrichment (6-mer frequency, TF over GST control)"
same,binding signal,ELF1,"1.38 fold enrichment (6-mer frequency, TF over GST control)"
same,binding signal,EHF,"1.29 fold enrichment (6-mer frequency, TF over GST control)"
same,binding signal,SPI1,"1.37 fold enrichment (6-mer frequency, TF over GST control)"
same,binding signal,SPIB,"1.24 fold enrichment (6-mer frequency, TF over GST control)"
same,binding signal,ELK3,"1.31 fold enrichment (6-mer frequency, TF over GST control)"
